Where “and” joins values, the source holds several entries; their conditions need not be identical. Equal values may be shown once. Records with an inconclusive call do not appear. Calls of active or inactive are those of the source. Unless noted, calls come from the whole dose curve; as a rule, active = well fitted curve in the direction sought with a large enough effect in the repeat runs; inconclusive = weak or mixed curves; inactive = no such curve, though single readings can be large; an effect the other way counts as inactive or inconclusive.
Columns and labels:
[1] = qHTS assay to identify small molecule antagonists of the glucocorticoid receptor (GR) signaling pathway - cell viability counter screen (AID 720693); note: nearly all actives have a fitted effect of over 55% in size
[2] = qHTS assay for identifying genotoxic compounds that show differential cytotoxicity against isogenic chicken DT40 cell lines with known DNA damage response pathways - wild type cell line (AID 743012); note: nearly all actives have a fitted effect of over 60% in size; note: potency is the fitted concentration of half-maximal effect
Summary of the method: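 Wild-type DT40 cells (300/well) exposed to compounds for 40 hours at 37 C/5% CO2. Viability read by CellTiter-Glo luminescence after 30 min at room temperature.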

[3] = qHTS assay for identifying genotoxic compounds that show differential cytotoxicity against isogenic chicken DT40 cell lines with known DNA damage response pathways - Rev3 mutant cell line (AID 743014); note: nearly all actives have a fitted effect of over 55% in size; note: potency is the fitted concentration of half-maximal effect
[4] = qHTS assay for identifying genotoxic compounds that show differential cytotoxicity against isogenic chicken DT40 cell lines with known DNA damage response pathways - Rad54/Ku70 mutant cell line (AID 743015); note: nearly all actives have a fitted effect of over 60% in size; note: potency is the fitted concentration of half-maximal effect
[5] = qHTS assay to identify small molecule antagonists of the androgen receptor (AR) signaling pathway - cell viability counter screen (AID 743033; note: nearly all actives have a fitted effect of over 45% in size; note: potency is the fitted concentration of half-maximal effect)
[6] = qHTS assay to identify small molecule antagonists of the androgen receptor (AR) signaling pathway using the MDA cell line - cell viability counter screen (AID 743041; note: nearly all actives have a fitted effect of over 45% in size)
Summary of the method: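 Cells were plated at 3,000 per well and left 5 h. Compounds in DMSO were then pinned in, followed by R1881. After 16 h at 37C, CellTiter-Fluor fluorescence gave viability.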

[7] = qHTS assay to identify small molecule antagonists of the thyroid receptor (TR) signaling pathway - cell viability counter screen (AID 743064); note: nearly all actives have a fitted effect of over 50% in size; note: potency is the fitted concentration of half-maximal effect
Summary of the method: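 GH3.TRE-Luc cells, 4 h pre-plating; cpd + T3 1 nM final; 37 °C 23.5 h; CellTiter-Fluor 30 min; fluorescence read.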

[8] = molecular target: Androgen receptor (Homo sapiens) (UniProt P10275); assay: qHTS assay to identify small molecule antagonists of the androgen receptor (AR) signaling pathway (AID 743035; active = well fitted inhibition curve with a large enough effect in the signal ratio in the repeat runs, not every such curve was filed as active; the % refers to the signal ratio; note: potency is the fitted concentration of half-maximal effect)
Androgen receptor (Homo sapiens), sequence (P10275 whole entry, looked up): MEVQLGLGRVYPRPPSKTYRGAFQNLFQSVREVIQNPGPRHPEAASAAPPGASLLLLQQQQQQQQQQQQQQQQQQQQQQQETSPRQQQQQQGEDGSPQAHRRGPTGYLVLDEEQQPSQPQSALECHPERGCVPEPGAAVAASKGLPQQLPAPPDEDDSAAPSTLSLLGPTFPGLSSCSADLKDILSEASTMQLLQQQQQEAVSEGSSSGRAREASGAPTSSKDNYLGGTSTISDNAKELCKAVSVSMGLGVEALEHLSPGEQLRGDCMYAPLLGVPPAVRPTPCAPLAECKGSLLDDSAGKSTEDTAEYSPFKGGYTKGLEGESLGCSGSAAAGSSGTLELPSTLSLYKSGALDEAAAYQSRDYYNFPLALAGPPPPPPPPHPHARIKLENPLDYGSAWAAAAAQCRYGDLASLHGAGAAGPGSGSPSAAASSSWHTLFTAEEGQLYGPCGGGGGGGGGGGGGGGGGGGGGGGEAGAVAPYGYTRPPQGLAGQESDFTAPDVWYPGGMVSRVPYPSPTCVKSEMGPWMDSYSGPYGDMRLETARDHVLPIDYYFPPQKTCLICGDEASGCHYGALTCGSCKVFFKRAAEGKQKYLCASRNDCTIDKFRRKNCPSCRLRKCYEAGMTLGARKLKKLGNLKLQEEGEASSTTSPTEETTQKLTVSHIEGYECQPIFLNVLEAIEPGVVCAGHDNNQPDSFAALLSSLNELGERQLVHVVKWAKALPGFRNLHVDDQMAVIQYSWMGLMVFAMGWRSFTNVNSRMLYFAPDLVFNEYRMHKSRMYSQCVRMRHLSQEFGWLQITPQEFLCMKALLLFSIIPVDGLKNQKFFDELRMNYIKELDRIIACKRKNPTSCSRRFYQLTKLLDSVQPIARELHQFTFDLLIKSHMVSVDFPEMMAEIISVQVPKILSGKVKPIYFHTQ
Summary of the method: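 HEK293 cells stably carrying UAS-beta-lactamase reporter, 2,000/well, given compounds plus R1881 agonist and incubated 16 h at 37C. LiveBLAzer B/G FRET substrate then added for 2 h at room temperature before fluorescence reading.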

[9] = molecular target: Androgen receptor (Homo sapiens) (UniProt P10275); assay: qHTS assay to identify small molecule agonists of the androgen receptor (AR) signaling pathway using the MDA cell line (AID 743040; note: nearly all actives have a fitted effect of over 20% in size)
Summary of the method: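 Cells plated, 5 h at 37C/0% CO2; compound or DMSO pinned; 16 h at 37C; ONE-Glo added; luminescence measured after 30 min at room temperature. Reporter line: MDA-kb2 with MMTV-luciferase responsive to AR and GR.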

[10] = molecular target: Androgen receptor (Homo sapiens) (UniProt P10275); assay: qHTS assay to identify small molecule antagonists of the androgen receptor (AR) signaling pathway using the MDA cell line (AID 743042; note: nearly all actives have a fitted effect of over 55% in size; note: potency is the fitted concentration of half-maximal effect)
Summary of the method: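 Antagonist mode: compounds plus R1881 agonist added to MDA-kb2 AR-luc cells, incubated 16 h at 37C. Luciferase reporter luminescence quantified, with multiplexed CellTiter-Fluor readout for cell viability.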
% is set by controls: 0 for no effect and ±100 for the full control effect.

CCOC(=O)CCl
inactive: Potency [1] | Potency [2] | Potency [3] | Potency [4] | Potency [5] | Potency [6] | Potency [7]

C[C@H]1CCCC(=O)CCC/C=C/c2cc(O)cc(O)c2C(=O)O1
active: Potency [2] 20.9 µM and 20 µM | Potency [3] 16.6 µM and 22.4 µM | Potency [4] 16.6 µM and 17.8 µM | Potency [5] 42.1 µM | Potency [8] 20.2 µM | Potency [10] 52.5 µM | Potency [7] 23.4 µM and 20 µM
inactive: Potency [1] | outcome [9] | Potency [6]

COC(=O)c1ccc(CBr)cc1
inactive: Potency [1] | Potency [2] | Potency [3] | Potency [4] | Potency [5] | Potency [8] | outcome [9] | Potency [6] | Potency [10] | Potency [7]

O=C1CC(=O)NC(=O)N1
inactive: Potency [1] | Potency [2] | Potency [3] | Potency [4] | Potency [5] | Potency [6] | Potency [7]

CCc1cc(OC)c(C[C@H](C)N)cc1OC
inactive: Potency [1]
active: Potency [2] 63.7 µM | Potency [3] 71.5 µM

O=C(Cl)c1ccccc1
inactive: Potency [1] | Potency [2] | Potency [3] | Potency [4] | Potency [5] | Potency [6] | Potency [7]

O=C(Cl)CCl
inactive: Potency [1] | Potency [2] | Potency [3] | Potency [4] | Potency [5] | Potency [6] | Potency [7]

NC(=O)OCCCc1ccccc1
inactive: Potency [1] | Potency [5] | Potency [6] | Potency [7]
active: Potency [2] 13.3 µM | Potency [3] 11.9 µM | Potency [4] 29.8 µM

O=C(Cl)OCc1ccccc1
inactive: Potency [1] | Potency [2] | Potency [3] | Potency [4] | Potency [5] | Potency [6]

CC(O)CCl (stereo not drawn)
inactive: Potency [1] | Potency [2] | Potency [3] | Potency [4] | Potency [5] | Potency [6] | Potency [7]

CCCN1CCC[C@@H]2Cc3nc(N)ncc3C[C@H]21
inactive: Potency [1] | Potency [2] | Potency [3] | Potency [4] | Potency [5] | Potency [6] | Potency [7]

CC(C)(C)C(=O)Cl
inactive: Potency [1] | Potency [2] | Potency [3] | Potency [4] | Potency [5] | Potency [6] | Potency [7]

CCOP(=S)(OCC)SCCl
inactive: Potency [1] | Potency [2] | Potency [3] | Potency [4] | Potency [5] | Potency [8] | outcome [9] | Potency [6] | Potency [10] | Potency [7]

CN(C)CCN(C)C
inactive: Potency [1] | Potency [2] | Potency [3] | Potency [4] | Potency [5] | Potency [6]

BrCCc1ccccc1
inactive: Potency [1] | Potency [2] | Potency [3] | Potency [4] | Potency [5] | Potency [6] | Potency [7]

O=C(Cl)C(Cl)(Cl)Cl
inactive: Potency [1] | Potency [2] | Potency [3] | Potency [4] | Potency [5] | Potency [6]

CCN[C@H](C)Cc1cccc(C(F)(F)F)c1
active: Potency [2] 60.9 µM | Potency [3] 30.5 µM | Potency [4] 54.3 µM
inactive: Potency [1] | Potency [5] | Potency [6]

ClCOCCl
inactive: Potency [1] | Potency [2] | Potency [3] | Potency [4] | Potency [5] | Potency [6] | Potency [7]

NNC(N)=O
inactive: Potency [1] | Potency [2] | Potency [3] | Potency [4] | Potency [5] | Potency [6] | Potency [7]

CCCC(C)C1(CC)C(=O)N=C(S)NC1=O (stereo not drawn)
inactive: Potency [1] | Potency [2] | Potency [3] | Potency [4] | Potency [5] | Potency [6] | Potency [7]

ClCCCCCCCl
inactive: Potency [1] | Potency [2] | Potency [3] | Potency [4] | Potency [5] | Potency [6] | Potency [7]

O=C(O)C(Br)(Br)Br
inactive: Potency [1] | Potency [2] | Potency [3] | Potency [4] | Potency [5] | Potency [6] | Potency [7]

Cc1ccc(Cl)c(O)c1
inactive: Potency [1] | Potency [2] | Potency [3] | Potency [4] | Potency [5] | Potency [6] | Potency [7]

CCC(C)(C#N)N=NC(C)(C#N)CC (stereo not drawn)
inactive: Potency [1] | Potency [2] | Potency [3] | Potency [4] | Potency [5] | Potency [8] | outcome [9] | Potency [6] | Potency [10] | Potency [7]

CC(C)(C)C(=O)C(Cl)Cl
inactive: Potency [1] | Potency [2] | Potency [3] | Potency [4] | Potency [5] | Potency [6] | Potency [7]

COc1ccc2c(C(=O)c3ccc(Cl)cc3)c(C)n(CC(=O)O)c2c1
inactive: Potency [1] | Potency [2] | Potency [3] | Potency [4] | Potency [5] | Potency [6]

CCC(C(N)=O)N1CCCC1=O (stereo not drawn)
inactive: Potency [1] | Potency [2] | Potency [3] | Potency [4] | Potency [5] | Potency [6]

S=C=S
inactive: Potency [1] | Potency [2] | Potency [3] | Potency [4] | Potency [5] | Potency [6] | Potency [7]

CNC(=O)Oc1ccccc1C(C)C
inactive: Potency [1] | Potency [2] | Potency [3] | Potency [4] | Potency [5] | Potency [8] | outcome [9] | Potency [6] | Potency [10] | Potency [7]

O=C(O)c1c(Cl)ccc2cc(Cl)cnc12
inactive: Potency [1] | Potency [2] | Potency [3] | Potency [4] | Potency [5] | Potency [6] | Potency [7]

O=c1[nH]oc2c1CCNC2
inactive: Potency [1] | Potency [2] | Potency [3] | Potency [4] | Potency [5] | Potency [6] | Potency [7]

Cc1ccc2cc(C)ccc2c1
inactive: Potency [1] | Potency [2] | Potency [3] | Potency [4] | Potency [5] | Potency [6]

C=CC(=O)OCCN(C)C
inactive: Potency [1] | Potency [2] | Potency [3] | Potency [4] | Potency [5] | Potency [6] | Potency [7]

Brc1c(Br)c(Br)c(Br)c(Br)c1Br
inactive: viability change, negative = cytotoxic [1] -0.032% [at 7.04 µM] | activity change, negative = cytotoxicity [2] -12.6% [at 8.52 µM] | activity, negative = cytotoxicity [3] 4.56% [at 8.53 µM] | activity change, negative = cytotoxicity [4] 8.63% [at 8.55 µM] | activity change, negative = cytotoxicity [5] -0.0996% [at 7.04 µM] | viability change, negative = cytotoxic [6] 1.47% [at 8.47 µM]

COc1ccc(C=O)cc1O
inactive: Potency [1] | Potency [2] | Potency [3] | Potency [4] | Potency [5] | outcome [9] | Potency [6] | Potency [10] | Potency [7]

CN=CNc1ccc(C)cc1C
inactive: Potency [1] | Potency [2] | Potency [3] | Potency [4] | Potency [5] | Potency [6] | Potency [7]

O=C(Cl)C(Cl)Cl
inactive: Potency [1] | Potency [2] | Potency [3] | Potency [4] | Potency [5] | Potency [6]

CCSC(=O)Cl
inactive: Potency [1] | Potency [2] | Potency [3] | Potency [4] | Potency [5] | Potency [8] | Potency [6] | Potency [10] | Potency [7]

C[C@H](CN1CCOCC1)C(C(=O)N1CCCC1)(c1ccccc1)c1ccccc1
inactive: Potency [1] | Potency [5] | outcome [9] | Potency [6] | Potency [10]
active: Potency [2] 33.2 µM | Potency [3] 37.3 µM | Potency [4] 59.1 µM

CC1NCCOC1c1ccccc1 (stereo not drawn)
inactive: Potency [1] | Potency [2] | Potency [3] | Potency [4] | Potency [5] | Potency [6] | Potency [7]

COP(=O)(O)OC
inactive: Potency [1] | Potency [2] | Potency [3] | Potency [5] | Potency [8] | outcome [9] | Potency [6] | Potency [10] | Potency [7]

CCC1(c2cccc(O)c2)CCCCN(C)C1 (stereo not drawn)
inactive: Potency [1] | Potency [2] | Potency [3] | Potency [4] | Potency [6] | Potency [7]

Cc1cc(OC(=O)N(C)C)nn1C(=O)N(C)C
inactive: Potency [1] | Potency [2] | Potency [3] | Potency [4] | Potency [5] | Potency [6] | Potency [7]

Cl/C=C/CCl
inactive: Potency [1] | Potency [2] | Potency [3] | Potency [4] | Potency [5] | Potency [6] | Potency [7]

O=C(O)C(Cl)Br (stereo not drawn)
inactive: Potency [1] | Potency [2] | Potency [3] | Potency [4] | Potency [6] | Potency [7]

O=C/C=C/c1ccco1
inactive: Potency [1] | Potency [2] | Potency [3] | Potency [5] | Potency [8] | outcome [9] | Potency [6] | Potency [10] | Potency [7]

CCCCCCC1CCOC1=O (stereo not drawn)
inactive: Potency [1] | Potency [2] | Potency [3] | Potency [4] | Potency [5] | Potency [6] | Potency [7]

O=C1CCCCC1Cl (stereo not drawn)
inactive: Potency [1] | Potency [2] | Potency [3] | Potency [4] | Potency [5] | Potency [6] | Potency [7]

C/C=C/CC#N
inactive: Potency [1] | Potency [2] | Potency [3] | Potency [4] | Potency [6] | Potency [7]

ClCC1CO1 (stereo not drawn)
inactive: Potency [1] | Potency [2] | Potency [3] | Potency [4] | Potency [5] | Potency [6] | Potency [7]

NCC1(CC(=O)O)CCCCC1
inactive: Potency [1] | Potency [2] | Potency [3] | Potency [4] | Potency [6] | Potency [7]

C[C@H](N)C(=O)c1ccccc1
inactive: Potency [1] | Potency [2] | Potency [3] | Potency [5] | Potency [8] | outcome [9] | Potency [6] | Potency [10] | Potency [7]

COc1cc(CC(C)N)cc(OC)c1OC (stereo not drawn)
inactive: Potency [1] | Potency [2] | Potency [3] | Potency [4] | Potency [5] | Potency [7]

CC(C)[N+](C)(CCC(C(N)=O)(c1ccccc1)c1ccccc1)C(C)C
inactive: Potency [1] | Potency [2] | Potency [3] | Potency [4] | Potency [5] | Potency [6] | Potency [7]

O=CCCl
active: Potency [2] 19.3 µM | Potency [3] 0.217 µM | Potency [4] 27.3 µM
inactive: Potency [1] | Potency [5] | Potency [6] | Potency [7]

CN1C(=O)COc2c(C(=O)NC3CN4CCC3CC4)cc(Cl)cc21 (stereo not drawn)
inactive: Potency [1] | Potency [2] | Potency [3] | Potency [4] | Potency [6]
